Assay results: the supplement of paper PMC12350171
Counter-ions that a name gives are not always drawn. Unmarked numbers belong to inactive results.

Experiments:
Conditions in all cases: 20 µM
[1] = test system: Salmonella enterica typhimurium; assay: growth AUC normalised to DMSO control (fraction of control); higher = less growth inhibition, active = hit call of the paper
Method in brief: (§1)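 After two anaerobic passages, pathogens were added at a starting OD578 of 0.01 to pre-reduced mGAM plates holding compound at 20 μM with 1% DMSO; hemin and NAD were supplemented for Haemophilus parainfluenzae. Sealed with breathable membranes, plates were read at OD578 hourly for 24 h, in three biological replicates. The trapezoidal rule, applied up to the exponential-to-stationary transition, gave the growth-curve AUC, which was normalised to DMSO controls on the same plate.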

Shigella flexneri = assay: as above
Method in brief: as §1

Vibrio cholerae = assay: as above
Method in brief: as §1

[2] = test system: Yersinia pseudotuberculosis; assay: as above
Method in brief: as §1

P. vulgatus RND KO = assay: growth AUC normalised to DMSO control (median) (fraction of control); higher = less growth inhibition, active = hit call of the paper
Method in brief: (§2)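 Each strain went through two overnight passages under anaerobic conditions before growth in mGAM in 96-well plates, starting at OD578 0.01, with each compound from the approved-drug library at 20 μM and 1% DMSO. Inside an anaerobic incubator, OD578 was recorded every hour for 24 h. Growth curves were cut off at entry into stationary phase, and the area under the curve was calculated by the trapezoidal rule and normalised to vehicle wells on the same plate. Reported values are medians of three biological replicates.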

P. vulgatus WT = assay: as above
Method in brief: as §2

[3] = test system: S. enterica typhimurium WT; assay: as above
Method in brief: as §2

[4] = test system: S. enterica typhimurium tolC KO; assay: as above
Method in brief: as §2
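Wherever growth AUC normalised to DMSO control (median) is given: active when median AUC fell below 0.1.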

| Compound | growth AUC normalised to DMSO control [1] | growth AUC normalised to DMSO control (Shigella flexneri) | growth AUC normalised to DMSO control (Vibrio cholerae) | growth AUC normalised to DMSO control [2] | growth AUC normalised to DMSO control (P. vulgatus RND KO) | growth AUC normalised to DMSO control (P. vulgatus WT) | growth AUC normalised to DMSO control [3] | growth AUC normalised to DMSO control [4] |
| --- | --- | --- | --- | --- | --- | --- | --- | --- |
| Cn1nnc2c(C(N)=O)ncn2c1=O [Temozolomide] | 0.981 | 0.963 | 0.992 | 0.996 | 0.989 | 0.988 | 0.967 | 1.01 |
| C#C[C@]1(O)CC[C@H]2[C@@H]3CCC4=C(CCC(=O)C4)[C@H]3CC[C@@]21C [Norethynodrel] | 1 | 1 | 0.994 | 0.992 | 0.992 | 1.01 | 0.996 | 0.993 |
| COC(=O)C1=C(C#N)NC(C)=C(C(=O)OC(C)C)C1c1cccc([N+](=O)[O-])c1 (stereo not given) [Nilvadipine] | 1.01 | 1.03 | 1.02 | 1.02 | 1.15 | 1.12 | 1 | 0.922 |
| CCN(CC)CC#CCOC(=O)C(O)(c1ccccc1)C1CCCCC1 (stereo not given) [Oxybutynin chloride] | 0.977 | 0.944 | 0.935 | 0.981 | 0.976 | 0.986 | 0.999 | 0.946 |
| CO[C@H]1/C=C/O[C@@]2(C)Oc3c(C)c(O)c4c(O)c(c(/C=N/N5CCN(C6CCCC6)CC5)c(O)c4c3C2=O)NC(=O)/C(C)=C\C=C\[C@H](C)[C@H](O)[C@@H](C)[C@@H](O)[C@@H](C)[C@H](OC(C)=O)[C@@H]1C [Rifapentine] | 0.258 (active) | 0.588 (active) | 1.03 | 0.0449 (active) | 0.0203 (active) | 0.0164 (active) | 0.78 | 0.716 |
| CN(C)CC/C=C1/c2ccccc2COc2ccc(CC(=O)O)cc21 [Olopatadine hydrochloride] | 1.02 | 0.963 | 1.03 | 1.02 | 0.99 | 0.984 | 0.992 | 0.992 |
| C=C1/C(=C\C=C2/CCC[C@]3(C)[C@@H]([C@H](C)/C=C/[C@@H](O)C4CC4)CC[C@@H]23)C[C@@H](O)C[C@@H]1O [Calcipotriene] | 0.987 | 0.931 | 0.972 | 0.977 | 0.931 | 0.958 | 1.01 | 0.946 |
| N=C(N)NCc1cccc(I)c1 [Iobenguane sulfate] | 1.03 | 1.03 | 1.06 | 1.01 | 1.09 | 1.1 | 1.01 | 1 |
| OCc1cc(C(O)CNCCCCCCOCCCCc2ccccc2)ccc1O (stereo not given) [Salmeterol] | 0.997 | 0.995 | 1 | 0.959 | 0.977 | 0.962 | 0.995 | 0.946 |
| COc1ccc2[nH]cc(CCNC(C)=O)c2c1 [Melatonin] | 0.987 | 0.972 | 0.997 | 0.992 | 0.988 | 1 | 0.996 | 0.996 |
| CCCc1nc2c(C)cc(-c3nc4ccccc4n3C)cc2n1Cc1ccc(-c2ccccc2C(=O)O)cc1 [Telmisartan] | 1 | 1.02 | 1.02 | 1.01 | 0.852 | 0.897 | 0.996 | 0.995 |
| CN(C)CCCSC(=N)N [Dimaprit dihydrochloride] | 0.991 | 1 | 0.986 | 1 | 0.99 | 0.999 | 1 | 1.01 |
| CC1COc2c(N3CCN(C)CC3)c(F)cc3c(=O)c(C(=O)O)cn1c23 (stereo not given) [Ofloxacin] | 0.00746 (active) | 0.0235 (active) | 0.031 (active) | 0.0386 (active) | 0.0133 (active) | 0.0136 (active) | 0.0106 (active) | 0.00311 (active) |
| CN[C@@H]1[C@H](O)[C@H](NC)[C@H]2O[C@@]3(O)C(=O)C[C@@H](C)O[C@H]3O[C@@H]2[C@H]1O [Spectinomycin dihydrochloride] | 0.896 (active) | 1.01 | 1.02 | 0.933 (active) | 1.01 | 1 | 0.961 | 0.871 |
| N=C(NCCCCCCNC(=N)NC(=N)Nc1ccc(Cl)cc1)NC(=N)Nc1ccc(Cl)cc1 [Chlorhexidine] | 0.355 (active) | 0.0156 (active) | 0.954 | 0.307 (active) | 0.00823 (active) | 0.0134 (active) | 0.942 | 0.816 |
| CC(C)C(=O)Nc1ccc([N+](=O)[O-])c(C(F)(F)F)c1 [Flutamide] | 1.01 | 1.04 | 1.01 | 0.988 | 1 | 1.01 | 0.985 | 0.96 |
| CCN(CC)CCOC(=O)C(c1ccccc1)C1CCCCC1 (stereo not given) [Drofenine hydrochloride] | 0.989 | 1.01 | 0.929 | 1 | 1.01 | 1.03 | 0.989 | 0.943 |
| Nc1c(Br)cc(Br)cc1CN[C@H]1CC[C@H](O)CC1 [Ambroxol hydrochloride] | 0.979 | 0.987 | 0.963 | 1 | 0.955 | 0.961 | 0.982 | 0.991 |
| CCN(CC)CCNC(=O)c1ccc(N)cc1 [Procainamide hydrochloride] | 0.994 | 0.99 | 0.999 | 1 | 1.02 | 1.03 | 1 | 1 |
| CCC1NC(=O)c2cc(S(N)(=O)=O)c(Cl)cc2N1 (stereo not given) [Quinethazone] | 1.01 | 1.03 | 1.05 | 1.01 | 1.06 | 1.12 | 1.01 | 1.01 |
| Cc1ncc(CO)c(CO)c1O [Pyridoxine hydrochloride] | 0.992 | 1.01 | 0.996 | 1 | 1.01 | 1.01 | 1.01 | 0.992 |
| COCCc1ccc(OCC(O)CNC(C)C)cc1 (stereo not drawn) [Metoprolol-(+)-tartrate salt] | 0.996 | 0.977 | 0.998 | 0.996 | 1.01 | 1.03 | 1 | 1.01 |
| Oc1c(Cl)cc(Cl)c2cccnc12 [Chloroxine] | 0.922 (active) | 0.884 (active) | 0.0387 (active) | 0.652 (active) | 0.32 | 0.0729 (active) | 0.969 | 0.568 |
| CC(=C(CCO)SSCC1CCCO1)N(C=O)Cc1cnc(C)nc1N (stereo in doubt) [Fursultiamine hydrochloride] | 1.01 | 0.965 | 1 | 1.01 | 1.02 | 0.995 | 0.986 | 0.999 |
| O=C(CCCN1CCC(O)(c2ccc(Cl)cc2)CC1)c1ccc(F)cc1 [Haloperidol] | 0.976 | 0.966 | 0.97 | 0.966 | 0.965 | 0.963 | 0.998 | 0.962 |
| CCn1cc(C(=O)O)c(=O)c2ccc(C)nc21 [Nalidixic acid sodium salt] | 0.594 (active) | 0.111 (active) | 0.035 (active) | 0.052 (active) | 0.985 | 0.969 | 0.105 | 0.0195 (active) |
| CNS(=O)(=O)Cc1ccc2[nH]cc(CCN(C)C)c2c1 [Sumatriptan succinate] | 0.996 | 0.967 | 0.988 | 1 | 1.03 | 1.01 | 1.01 | 1 |
| CC(C)(C)NCC(O)c1cc(O)cc(O)c1 (stereo not given) [Terbutaline hemisulfate] | 1.02 | 1.03 | 1.07 | 1 | 1.06 | 1.06 | 1.01 | 1.01 |
| O=C(O)c1cn(-c2ccc(F)cc2)c2cc(N3CCNCC3)c(F)cc2c1=O [Sarafloxacin] | 0.0114 (active) | 0.0236 (active) | 0.0367 (active) | 0.0409 (active) | 0.0128 (active) | 0.0174 (active) | 0.00503 (active) | 0.0079 (active) |
| NC(=O)c1cccnc1 [Nicotinamide] | 1.02 | 1.06 | 1.05 | 1.01 | 1.07 | 1.1 | 0.996 | 1.01 |
